Measured values published in PubChem BioAssay AID2717 (Broad Institute, 2010).
Out of some 300,000 compounds screened, about 3,200 (1.1%) were called active. Many of the other results were omitted from the sample, so actives are more common in it than they were. A number with no mark means an inactive call. Rule as the data show it: active = inhibition above about 75%; inconclusive = no clear call, values can overlap the other calls; inactive = below that; tested in HMLE shEcad cells.

Assay: growth suppression of cancer stem-like cells – cell-based, luminescence, primary screen (AID 2717)
Conditions: cancer stem cell-like cells viability, at 7.5 µM, hits give high values

SMILES | inhibition
COc1ccc(C2(c3ccc(OC)cc3)NC(=O)N(CC(=O)Nc3cc(C)on3)C2=O)cc1 | -19.5%
CC(=O)c1ccc(OCCN2CCOCC2)cc1 | -15.6%
CC1CN(C(=O)c2ccc([N+](=O)[O-])s2)CC(C)O1 (stereo not given) | 0.926%
Cc1[nH]n(-c2ccccc2)c(=O)c1/C=N/NC(=O)c1ccoc1C | 35.2%
Cc1oc2c(F)c(F)c(F)c(F)c2c1S(=O)(=O)Nc1cccc(C(F)(F)F)c1 | 97.3% (active)
COc1ccccc1NS(=O)(=O)c1ccc(C)c(C(=O)NNC(=O)c2csc(N3CCOCC3)n2)c1 | -11.7%
Cc1ccc(C(=O)Nc2ccc3c(c2)OCCO3)cc1S(=O)(=O)N1CCOCC1 | -3.87%
c1cncc(-c2nnc3n2C2(CCCCC2)Cc2ccccc2-3)c1 | 2.64%
Cc1cc(N2CCCC2)ccc1NC(=O)COc1ccc(Cl)cc1 | -10.1%
O=C(/C=C(O)/C=C/c1ccc(O)cc1)/C=C/c1ccc(O)cc1 | 44.3%
CNC[C@@H]1Oc2c(NS(C)(=O)=O)cccc2C(=O)N([C@@H](C)CO)C[C@H]1C | -11.8%
Cc1c(CC(=O)NCCCCCC(=O)O)c(=O)oc2cc3occ(-c4ccccc4)c3cc12 | -4.15%
CCCCOc1ccc(C(=O)NCC(=O)OCC(=O)c2c(N)n(C)c(=O)n(C)c2=O)cc1 | 11.8%
O=C(CS(=O)(=O)c1cn(Cc2cccc(F)c2)c2ccccc12)N1CCCCC1 | -3.16%
COc1ccc(-c2oc(/N=C/N3CCCC3)c(C#N)c2-c2ccc(OC)cc2)cc1 | -4.12%
O=[N+]([O-])c1ccc(N=Cc2c(O)ccc3ccccc23)cc1 | 12.2%
CCN(C(=O)CSc1nnnn1-c1ccc(OC)cc1)C1CCS(=O)(=O)C1 (stereo not given) | -11.6%
CC1CCCCC1NC(=O)COc1ccc(C#N)cc1 (stereo not given) | -1.85%
O=C(COC(=O)c1cc[n+]([O-])cc1)Nc1ccc(Cl)c(C(F)(F)F)c1 | 13.8%
COC(=O)C1=C(C)N(Cc2ccccc2)C(=NCCCOC(C)C)N[C@H]1c1ccccc1 | 0.115%
COc1ccc(Nc2cc(Cl)ccc2C(=O)O)cn1 | 5.84%
COc1ccc(C2=NN(c3nc4ccccc4s3)C(=O)C2)cc1 | 81.2% (active)
O=C(O)/C=C/c1cn(Cc2ccccc2)nc1-c1cccs1 | -3.63%

SMILES | inhibition
CC(=O)[C@@]12O[C@@H]1C[C@H]1[C@@H]3CC[C@H]4C[C@@H](O)CC[C@]4(C)[C@H]3CC[C@@]12C | -0.101%
CC(=O)c1c(C)[nH]c(C(=O)COC(=O)c2cccs2)c1C | -12.4%
CCN(C(=O)COC(=O)CCC(=O)c1cccs1)C1CCCCC1 | -3.12%
CCN1C(=O)/C(=C\N2CCN(c3cccc(Cl)c3)CC2)SC1=S | 100% (active)
N#Cc1c(/N=C/N2CCCC2)oc(-c2ccccc2)c1-c1ccccc1 | 127% (active)
CO[C@@H]1[C@@H](OC(N)=O)[C@@H](O)C(Oc2ccc3c(O)c(NC(=O)c4ccc(O)c(CC=C(C)C)c4)c(=O)oc3c2C)OC1(C)C (stereo not given in full) | -16%
O=C(Nc1cccc(C(F)(F)F)c1)c1ccc(N2CCNCC2)c([N+](=O)[O-])c1 | -16.4%
FC(F)(F)c1cccc(NC(=S)Nc2cccc(Cl)c2)c1 | 52.9%
CCN1C(=O)/C(=C\N2CCOCC2)SC1=S | -22.1%
CN1CCN(C2Cc3ccc(Cl)cc3Sc3ccc(F)cc32)CC1 (stereo not given) | 101% (active)
COc1cccc(NC(=O)CSc2nnc(C3CCCCC3)n2N)c1 | -6.52%
O=C(COC(=O)c1cccnc1Cl)Nc1ccc(S(=O)(=O)N2CCOCC2)cc1 | 1.63%
O=C(Nc1ccncc1)c1ccc(Cl)c([N+](=O)[O-])c1 | 2.54%
COc1cc(C#Cc2ccc3cc(CCCO)oc(=O)c3c2)cc(OC)c1 | 11.5%
COc1cccc2sc(NNC(=O)c3nc4ccccc4s3)nc12 | 103% (active)
O=C(OCC(=O)c1cccs1)C1=COCCO1 | -0.0949%
Cc1ccc(C(=O)O)cc1NC(=O)c1ccc(Cn2nc(C)c(Cl)c2C)o1 | -28.7%
O=C(Nc1ccccc1Cl)/C(Cl)=C(\Cl)S(=O)c1ccccc1 (stereo not given) | 145% (active)
O=C(OCC(=O)N1CCCCCC1)c1ccc(Br)c(S(=O)(=O)N2CCOCC2)c1 | -10.2%
Cc1c(O)c(C)c2c(c1O)C(=O)C[C@@H](c1ccccc1)O2 | 1.32%
O=C1N[C@@H](c2ccccc2)COC(=O)[C@H](Cc2ccc(F)cc2)C/C=C\C[C@@H]1CC(=O)N(CCO)Cc1ccccc1 | 9.15%
CCOCCn1c(-c2ccccc2)nc2ccccc21 | -0.165%
Cc1cccc(C(=O)OCC(=O)NC(C)C2CC3CCC2C3)c1O (stereo not given) | -4.77%

SMILES | inhibition
CC1(C)CC[C@@]2(C(=O)O)C(C1)C1=CCC3[C@@]4(C)CC[C@H](O)C(C)(C)C4CC[C@@]3(C)[C@]1(C)C[C@H]2O (stereo not given in full) | 87.8% (active)
Cc1ccc(C(=O)/C=C/Nc2ccc(S(=O)(=O)Nc3onc(C)c3C)cc2)cc1 | 6.82%
O=C(N=C1SC2CS(=O)(=O)CC2N1c1ccccc1)c1ccccc1 (stereo not given) | -9.26%
C=C(C)COc1ccc(-c2n[nH]c(C)c2-c2ccccc2)c(O)c1 | -11.5%
CCOC(=O)C1=C(NC(=S)NC(=O)c2ccccc2)c2ccccc2CC1(C)C | 3.23%
Cc1cccc(-n2ncc3c(=O)[nH]c(SCC(=O)Nc4cc(C)on4)nc32)c1 | -7.48%
O=C1OC[C@@H]2CCCN2C(=O)[C@H](CC(=O)N(CCO)Cc2ccccc2)C/C=C\CC[C@@H]1Cc1ccc(F)cc1 | -11.9%
CN(C)CCNC(=O)c1[nH]nc2c1CCc1ccccc1-2 | -15.5%
CC1Sc2ccc(C(=O)NCc3ccccc3Cl)cc2NC1=O (stereo not given) | -22.7%
Cc1ccc(OCc2nc3ccccc3n2C)cc1 | -4.74%
CS(=O)(=O)c1ccc(C(=O)NNC(=O)c2cccs2)cc1 | -0.179%
COc1cc(/C=N/O)ccc1OCc1ccc([N+](=O)[O-])cc1 | 1.34%
CN(C(=O)COC(=O)CCCc1c[nH]c2ccccc12)c1c(N)n(Cc2ccccc2)c(=O)[nH]c1=O | -11.7%
N#Cc1c(-c2ccccc2)nc(SCc2cccc(C(F)(F)F)c2)[nH]c1=O | 105% (active)
CC/C(=N\NC(=S)NC(C)C)c1ccc(OC(F)F)cc1 | 2.7%
CCCCCCCCCCOC(=O)Cn1c(COc2cccc(OC)c2)[n+](C)c2ccccc21 | 104% (active)
O=C(COC(=O)C1CCCO1)Nc1nc(-c2ccc(F)cc2)cs1 (stereo not given) | -5.39%
CC(=O)Nc1ccc(/C=C/C(=O)c2ccccc2)cc1 | 2.62%
CCCCn1c(N)c(N(CCOC)C(=O)CSCC(=O)Nc2cccc(C)c2)c(=O)[nH]c1=O | -17.7%
Cc1c(Cl)cnc(NC(=O)COC(=O)C2CCCC2)c1Cl | -15.8%
COc1cccc(NC(=O)COc2cccnc2[N+](=O)[O-])c1 | -14.1%
CC(=O)N(C1=C(Cl)C(=O)c2ccccc2C1=O)c1ccc(C(=O)O)cc1 | 102% (active)
CCOC(=O)/C(C#N)=C/c1cn(CCC(=O)O)nc1-c1ccc(Br)cc1 | -7.96%

SMILES | inhibition
O=C1C=C(c2ccnc3cc(Cl)ccc23)C[C@@H](c2ccc3c(c2)OCO3)C1 | 6.37%
Cc1cc(C(=O)OCC(=O)N2C(C)CCCC2C)c2ccccc2n1 (stereo not given) | -3.37%
Cc1cccc(NC(=O)c2nc[nH]c2C(=O)NCC(=O)OCc2ccccc2)c1 | -0.27%
Cc1nnc(N/N=C/c2ccccn2)[nH]c1=O | 121% (active)
COCC(=O)Nc1c(I)c(C(=O)NCC(O)CO)c(I)c(C(=O)N(C)CC(O)CO)c1I (stereo not given) | 10.5%
COc1ccc2[nH]cc(/C=C(/C#N)S(=O)(=O)c3ccccc3)c2c1 | 12.3%
Cc1c(NC(=O)C(C)OC(=O)c2ccccc2O)c(=O)n(-c2ccccc2)n1C (stereo not given) | -18.3%
COc1ccc(S(=O)(=O)N2CCCCCC2)cc1NC(=O)Cc1ccc(OC)c(OC)c1 | -7.41%
Cc1ccc(CCC(=O)Nc2ncc(Cc3cc(Cl)ccc3Cl)s2)o1 | 86.2% (active)
Cc1cc(C)n(-c2c(F)c(F)c(COC(=O)c3ccccc3)c(F)c2F)n1 | 3.98%
CCC[C@H]1CCCC/C=C\CCCC(=O)OCCN1C(=O)OC(C)(C)C | -20.7%
O=C(Nc1cc(N2CCOCC2)ncn1)NC1(C(F)(F)F)Oc2ccc(Cl)cc2O1 (stereo not given) | 88.5% (active)
Cc1ccc(CC(=O)Nc2ccc(S(=O)(=O)N3CCOCC3)cc2)cc1C | 6.62%
Cc1c(C(=O)Nc2cccc(S(=O)(=O)N3CCOCC3)c2)oc2ccccc12 | -11%
COc1ccc(-c2c(-c3cc(OC)cc(OC)c3)n(C)c3ccc(-c4ccn[nH]4)cc23)cc1 | 109% (active)
O=C(COc1ccccc1F)NNC(=O)c1cc(Br)ccc1Cl | 7.13%
Cn1c(N)c(C(=O)COC(=O)c2cccc(S(=O)(=O)N3CCOCC3)c2)c(=O)n(C)c1=O | 8.64%
Cc1nc2ccc(NC(=O)c3cccc(S(=O)(=O)N4CCOCC4)c3)cc2s1 | -13.4%
COc1ccc(Oc2c(Cl)cnn(-c3ccccc3)c2=O)cc1 | 22%
O=C1COc2ccc(C(=O)COC(=O)CCOc3ccccc3)cc2N1 | 0.0702%
O=C(Cc1ccc(Cl)c(Cl)c1)Nc1ccc(SC(F)F)cc1 | 75.2% (active)
